# PubChem BioAssay AID2165 (The Scripps Research Institute Molecular Screening Center, 2009)
# A number with no mark means an inactive call. The source made the active and inactive calls. Rule as the data show it: active = IC50 below about 9 µM; inactive = the rest.
# Test system: Ba/F3 Cytotoxicity
# Assay: JAK2V617F kinase, IRF1 reporter and Ba/F3 cytotoxicity panel, late-stage follow-up, HEL and Ba/F3 cells (AID 2165)
row,SMILES,IC50
1,Cc1cccc(OCC(=O)Nc2cc(C)c(C)cc2O)c1,> 40 µM
2,Cc1cccc(NC(=O)COc2cccc(C)c2)c1,> 40 µM
3,Cc1cccc(OCC(=O)Nc2cccc(O)c2)c1,> 40 µM
4,COc1cc2ncnc(Nc3ccc(F)c(F)c3)c2cc1OC,> 40 µM
5,C=CCNc1ncnc2cc(OC)c(OC)cc12,> 40 µM
6,Cc1ccc(O)c(NC(=O)COc2cc(C)ccc2C)c1,1.36 µM (active)
7,Cc1ccc(O)c(NC(=O)COc2ccccc2Cl)c1,0.0217 µM (active)
8,Cc1cc(C)c(C(=O)/C=C/c2ccccc2F)c(=O)[nH]1,0.69 µM (active)
9,Cc1ccc(O)c(NC(=O)COc2ccc(Cl)cc2)c1,1.39 µM (active)
10,O=C(NCCc1cccnc1)C1CCC(=O)N(CCc2cccc(F)c2)C1 (configuration not stated),> 40 µM
11,COc1cc2ncnc(Sc3ccc(C)cc3)c2cc1OC,3.68 µM (active)
12,O=C(C=Cc1ccccc1F)c1c(-c2ccccc2)c2ccccc2[nH]c1=O,0.37 µM (active)
13,Cc1[nH]c(=O)c(C(=O)C=Cc2ccc(I)cc2)c2c1CCCC2,> 40 µM
14,Cc1cccc(OCC(=O)Nc2ccc(C)c(C)c2)c1,> 40 µM
15,CCOc1cc2ncnc(Nc3cccc(Br)c3)c2cc1OCC,3.16 µM (active)
16,CC(C)c1cc(C=C(C#N)C(=O)NCCCc2ccccc2)cc(C(C)C)c1O,4.29 µM (active)
17,COc1cc2ncnc(Nc3ccc(OC(F)(F)F)cc3)c2cc1OC,> 40 µM
18,COc1ccccc1/C=C/C(=O)c1c2c(c(C)[nH]c1=O)CCCC2,1.06 µM (active)
19,COc1cc2ncnc(Sc3ccc(Cl)cc3)c2cc1OC,> 40 µM

row,SMILES,IC50
1,O=C(COc1ccccc1)Nc1ncccn1,> 40 µM
2,Cc1cccc(OCC(=O)Nc2ccc(O)cc2)c1,6.62 µM (active)
3,Cc1[nH]c(=O)c(C(=O)C=Cc2ccc(Cl)cc2)c2c1CCCC2,2.48 µM (active)
4,Cc1ccc(O)c(NC(=O)COc2ccc(I)cc2)c1,0.0269 µM (active)
5,N#C/C(=C\c1ccc(O)c(O)c1)C(=O)NCCCCc1ccccc1,0.33 µM (active)
6,COc1cc2ncnc(Nc3ccccc3)c2cc1OC,> 40 µM
7,Cc1[nH]c(=O)c(C(=O)C=Cc2ccc(Br)cc2)c2c1CCCC2,2.57 µM (active)
8,Cc1cccc(OCC(=O)Nc2cccc(C)c2C)c1,> 40 µM
9,Cc1cc(C)cc(NC(=O)COc2cccc(C)c2)c1,> 40 µM
10,Cc1ccc(O)c(NC(=O)COc2ccc(C3CCCCC3)cc2)c1,3.91 µM (active)
11,COc1cc2ncnc(Nc3cccc(C)c3)c2cc1OC,> 40 µM
12,CCc1cccc(Nc2ncnc3cc(OCCOC)c(OCCOC)cc23)c1,> 40 µM
13,Cc1ccc(O)c(NC(=O)COc2cccc3ccccc23)c1,1.95 µM (active)
14,COc1cc(C=C(C#N)C(N)=O)cc(CSc2ccccc2)c1O,> 40 µM
15,COCCOc1cc2ncnc(Nc3cccc(C#Cc4ccc(-c5ccccc5)cc4)c3)c2cc1OCCOC,> 40 µM
16,N#Cc1ccccc1NC(=O)COc1ccc2c(c1)OCO2,> 40 µM
17,COc1ccc(OCC(=O)Nc2cc(C)ccc2O)cc1,2.01 µM (active)
18,COc1cc2ncnc(Nc3ccc(O)c(Br)c3)c2cc1OC,3.64 µM (active)
